The source of these data is PubChem BioAssay.

For some of these results: Measured potencies and affinities stand elsewhere. The list shows a part of the results. Inconclusive results are not listed. Active and inactive are the calls of the source. Unless noted, how the calls were made is not given here.

Test [1] can be described thus: Ring1 de-repression measured by qPCR – cell-based, mouse ESC, RT-qPCR, cherry-pick, esBAF inhibitor project, confirmation (AID 743176;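 active means Ring1 gene expression raised more than 2-fold over untreated cells in both replicates at either tested dose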;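 further: Ring1 transcript normalised to actin housekeeping signal by TaqMan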). The settings on record: mouse ESC E14, Ring1 mRNA RT-qPCR fold change, stronger effect = higher value.
Test [2] in a line: Fgf4 repression measured by qPCR – cell-based, mouse ESC, RT-qPCR, cherry-pick, esBAF inhibitor project, confirmation (AID 743177;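 active means Fgf4 expression under 0.8 fold of control in both repeat measurements at one or both tested doses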;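 further: Fgf4 transcript normalised to actin in duplex TaqMan qPCR; cells exposed to compound for 24 h before lysis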). The settings on record: mouse ESC E14, Fgf4 mRNA qPCR fold change, stronger effect = lower value. (In general: Quantitative PCR measures a nucleic acid by following its amplification.)
Test [3] in a line: Bmi1 mRNA increase in mouse ESCs – cell-based, RT-qPCR, mouse ESC, single point, cherry-pick, confirmation (AID 743180;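 active means Bmi1 expression fold change above 6 at either tested concentration, seen in replicate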). The settings on record: mouse ESC E14, Bmi1 mRNA qPCR fold, stronger effect = higher value.
Test [4] in a line: viability loss in A549 cells – cell-based, plate reader, single point, cherry-pick, cytotoxicity control (AID 743188). To be noted: at 25 µM.
A short description of test [5]: viability loss in HepG2 cells – cell-based, plate reader, single point, cherry-pick, cytotoxicity control (AID 743189; in the data active means activity change below about -50%). To be noted: at 25 µM, stronger effect = lower value.
A short description of test [6]: viability loss in HEK293 cells – cell-based, plate reader, single point, cherry-pick, cytotoxicity control (AID 743190; in the data active means activity change below about -38%, passing the limit was not always enough). To be noted: at 25 µM.
Test [7] in a line: A549 cell cytotoxicity, dose response, cytotoxicity control, plate reader, cherry-pick, antagonist series (AID 743412).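 Further: 0% = neutral control wells and -100% = positive control wells.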 The settings on record: series mostly up to 26 µM.
A short description of test [8]: toxicity toward HepG2 liver cells – cell-based, plate reader, cherry-pick, antagonist series, cytotoxicity control, dose response (AID 743416).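 Further: 0% = neutral control wells and -100% = positive control wells.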 The settings on record: series mostly up to 26 µM.

Regarding `Cc1ccc(C(=O)Nc2ccc3c(c2)OCO3)cc1S(=O)(=O)N1CCCCC1`, the fold change was 1.42 in test [1] (Ring1 fold increase, at 7 µM); 1.4 (inactive) in test [1] (at 33 µM); 1.85 in test [3] (Bmi1 de-repression, at 7 µM); 1.9 (inactive) in test [3] (at 33 µM). For the same molecule, the Fgf4 expression fold change in test [2] (Fgf4 expression, at 7 µM) was 0.993; in test [2] (at 33 µM) it was 0.915 (inactive). Moreover, in test [4], the cell viability change % (negative = cytotoxic) is 4.97% (inactive). Besides, the values for the activity change, negative = inhibition in test [5] and in test [6] were -30.2% (inactive) and -2.34% (inactive), respectively.

Regarding `COc1ccc(Nc2ncnc3sc(C)cc23)cc1`, the fold change in test [1] (Ring1 fold increase, at 7 µM) was 1.32; in test [1] (at 33 µM), 1.33 (inactive); in test [3] (Bmi1 de-repression, at 7 µM), 1.3; in test [3] (at 33 µM), 1.05 (inactive). Also, the Fgf4 expression fold change was 1.18 in test [2] (Fgf4 expression, at 7 µM) and 1.26 (inactive) in test [2] (at 33 µM). The cell viability change % (negative = cytotoxic) in test [4] was -6.19% (inactive). The results for the activity change, negative = inhibition in test [5] and in test [6] were -4.23% (inactive) and -3.92% (inactive), respectively.

On to `Cc1nc(-c2ccccc2)sc1-c1nnc(C2CC2)o1`, for which the fold change was 1.23 in test [1] (Ring1 fold increase, at 7 µM); 1.31 (inactive) in test [1] (at 33 µM); 1.21 in test [3] (Bmi1 de-repression, at 7 µM); 1.79 (inactive) in test [3] (at 33 µM). For the same molecule, the Fgf4 expression fold change in test [2] (Fgf4 expression, at 7 µM) was 0.99; in test [2] (at 33 µM), 1.05 (inactive). Moreover, in test [4], the cell viability change % (negative = cytotoxic) is 1.56% (inactive). Further, the activity change, negative = inhibition in test [5] is -14.2% (inactive); in test [6], -0.816% (inactive).

Regarding `CC(C)(C)NC(=O)Cn1nnc(-c2ccccc2Cl)n1`, the fold change was 1.18 in test [1] (Ring1 fold increase, at 7 µM); 1.12 (inactive) in test [1] (at 33 µM); 1.16 in test [3] (Bmi1 de-repression, at 7 µM); 1.15 (inactive) in test [3] (at 33 µM). For the same molecule, the Fgf4 expression fold change in test [2] (Fgf4 expression, at 7 µM) was 0.977; in test [2] (at 33 µM) it was 0.933 (inactive). Moreover, in test [4], the cell viability change % (negative = cytotoxic) is -11.9% (inactive). Further, the figures for the activity change, negative = inhibition in test [5] and in test [6] were -3.1% (inactive) and -13.6% (inactive), respectively.

For the molecule `COC(=O)c1ccc2nc(NC(=O)C(C)(C)C)sc2c1`, the result in test [7] was inactive.

`O=C(NC1(Cc2ccccc2)CCN(Cc2ccc(-c3ccccc3)cc2)C1=O)c1ccccc1` (configuration not stated): the molecule was called inactive in test [7].

For the molecule `C=CCN1CCN(C(=O)CCCc2ccccc2)CC1`, the outcome in test [7] was inactive.

`Cc1ccc(-c2cnn3c(N4CCOCC4)cc(C)nc23)cc1`: the molecule was classed as inactive in test [7].

Take `CCCOc1ccc2cc(-c3ccccn3)c(=O)oc2c1`: the outcome in test [7] was inactive.

On to `CC(=O)N1CCCC(c2cc(C(=O)Nc3ccccc3)no2)C1` (configuration not stated), for which the molecule was called inactive in test [7].

In the case of `CCCCCc1ccc(-c2ccc(C(=O)O)cc2)nc1`, the outcome in test [7] and in test [8] was inactive.

As for `Cc1ccc2nc(-c3ccc(NC(=O)c4cccnc4)cc3)oc2c1`, the result in test [7] and in test [8] was inactive.

Regarding `O=C(CCCc1ccccc1)Nc1cccc(C(=O)O)c1`, the result in test [7] and in test [8] was inactive.

Regarding `Cc1ccc(C(=O)CN2C(=O)c3ccccc3S2(=O)=O)cc1`, the call in test [7] and in test [8] was inactive.

`Cc1cc(C(=O)COC(=O)c2cccn2C)c(C)n1Cc1ccco1`: the outcome in test [7] and in test [8] was inactive.

As for `Cc1ccc(C(=O)C2C(=O)C3CCC2C3)cc1` (configuration not stated), the molecule was called inactive in test [7] and in test [8].

As for `Cc1c(NC(=O)c2ccc(-c3ccccc3)cc2)cccc1C(=O)O`, the result in test [7] and in test [8] was inactive.

For `C=CCNc1nc(-c2cc3ccccc3o2)cs1`, the call in test [7] and in test [8] was inactive.

`Cc1ccc(C(=O)n2nc(-n3cccc3)c3c(C)cc(C)nc32)cc1`: the result in test [7] and in test [8] was inactive.

Consider `O=C(O)c1ccc(N/N=C/c2ccc3ncccc3c2)cc1`, for which the result in test [7] and in test [8] was inactive.

On to `COCCCNc1ccn2nc(-c3ccccc3)cc2n1`, for which the call in test [7] and in test [8] was inactive.

With `O=C(c1cc(-c2ccc(Cl)cc2Cl)on1)N1CCCC1`, the molecule was called inactive in test [7] and in test [8].

On to `COc1ccc(S(=O)(=O)N2CCCCN3[C@H](CO)[C@H](c4ccc(-c5cccnc5)cc4)[C@@H]3C2)cc1`, for which the molecule was called inactive in test [7] and in test [8].

For the molecule `COc1cc(SC)ccc1C(=O)Nc1ccc(Cl)cn1`, the molecule was called inactive in test [7] and in test [8].

As to `c1nc(CCO[C@H]2CCCCO2)cc2cc3c(cc12)OCO3`, the molecule was called inactive in test [7] and in test [8].

For the molecule `FC(F)(F)c1cccc(CC2CN(Cc3ccccc3)Cc3ccccc3N2c2cc(Cl)cc(Cl)c2)c1` (configuration not stated), the call in test [7] and in test [8] was inactive.

For `CSc1nc2ccc(NC(=O)c3ccccn3)cc2s1`, the call in test [7] and in test [8] was inactive.

As for `O=C(Nc1cccnc1)c1cc(-c2ccc3c(c2)OCO3)on1`, the call in test [7] and in test [8] was inactive.

On to `O=C(c1cc(-c2ccc(Cl)cc2Cl)on1)N1CCOCC1`, for which the call in test [7] and in test [8] was inactive.

With `CC(C)Nc1ncnc2c1cnn2-c1ccc(Cl)cc1`, the outcome in test [7] and in test [8] was inactive.
